PubChem BioAssay (EPA / NIEHS)
The source made the active and inactive calls. Rule for the calls: active = hit-call score of the fitted dose curve at least 0.9, where 1 is the maximum; inactive = score below 0.9.

Experiments:
Settings in all cases: mRNA level, 48 h; actives raise or lower the signal
[1] = read-out: Insulin Like Growth Factor 1 (IGF1), IGF1 (gene 3479); test: LTEA_HepaRG_IGF1: Life Technologies and Expression Analysis (LTEA) Assay for Insulin Like Growth Factor 1 (IGF1) using HepaRG (AID 2283506)
Procedure, shortened: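 Expression measured by TaqMan qRT-PCR on a Fluidigm array, with three housekeeping genes for normalisation, after 48 h treatment of HepaRG cells. Top concentration 100 uM with half-log steps, 0.5% DMSO vehicle, bidirectional fit.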

[2] = read-out: Intercellular Adhesion Molecule 1 (ICAM1), ICAM1 (gene 3383); test: LTEA_HepaRG_ICAM1: Life Technologies and Expression Analysis (LTEA) Assay for Intercellular Adhesion Molecule 1 (ICAM1) using HepaRG (AID 2283507)
Procedure, shortened: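 Differentiated human HepaRG cells in serum-free induction medium exposed 48 h in duplicate to 8 half-log concentrations (top 100 uM, 0.5% DMSO). ICAM1 mRNA quantified by TaqMan qRT-PCR, normalized to ACTB, GAPDH and POLR2A; bidirectional fitting versus DMSO.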

[3] = read-out: Insulin-like growth factor-binding protein 1 (IGFBP1), IGFBP1 (gene 3484); test: LTEA_HepaRG_IGFBP1: Life Technologies and Expression Analysis (LTEA) Assay for Insulin-like growth factor-binding protein 1 (IGFBP1) using HepaRG (AID 2283508)
Procedure, shortened: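 HepaRG cells, plated 48 h then switched to serum-free induction medium, exposed in duplicate for 48 h to 8-point half-log series from 100 uM in 0.5% DMSO. mRNA measured by qRT-PCR, normalized to ACTB/GAPDH/POLR2A; bidirectional fit versus DMSO.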

[4] = read-out: Interleukin 6 (IL6), IL6 (gene 3569); test: LTEA_HepaRG_IL6: Life Technologies and Expression Analysis (LTEA) Assay for Interleukin 6 (IL6) using HepaRG (AID 2283509)
Procedure, shortened: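 qRT-PCR read-out of IL6 transcript, normalized to three housekeeping genes, after 48 h chemical exposure of HepaRG cells; 8-point half-log series, top 100 uM, 0.5% DMSO vehicle. Bidirectional curve fitting against DMSO baseline.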

[5] = read-out: Interleukin 6 Receptor (IL6R), IL6R (gene 3570); test: LTEA_HepaRG_IL6R: Life Technologies and Expression Analysis (LTEA) Assay for Interleukin 6 Receptor (IL6R) using HepaRG (AID 2283510)
Procedure, shortened: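 IL6R transcript level by qRT-PCR after 48 h chemical exposure (8-point, half-log, max 100 uM, 0.5% DMSO vehicle) of HepaRG cells in serum-free induction medium. Normalized to three housekeeping genes; curves fitted in both directions relative to DMSO.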

[6] = read-out: Potassium channel subfamily K member 1 (KCNK1), KCNK1 (gene 3775); test: LTEA_HepaRG_KCNK1: Life Technologies and Expression Analysis (LTEA) Assay for Potassium channel subfamily K member 1 (KCNK1) using HepaRG (AID 2283511)
Procedure, shortened: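 HepaRG, 48 h exposure, 8-pt half-log series top 100 uM, 0.5% DMSO vehicle, duplicates. Readout: KCNK1 transcript by qRT-PCR (Fluidigm array), housekeeping-normalized; bidirectional curve fit relative to DMSO baseline.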

[7] = read-out: Keratin 19 (KRT19), KRT19 (gene 3880); test: LTEA_HepaRG_KRT19: Life Technologies and Expression Analysis (LTEA) Assay for Keratin 19 (KRT19) using HepaRG (AID 2283512)
Procedure, shortened: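 Differentiated HepaRG cells in serum-free induction medium, exposed 48 h in duplicate to 8 half-log concentrations up to 100 uM in 0.5% DMSO. KRT19 mRNA by qRT-PCR, normalized to ACTB, GAPDH, POLR2A; bidirectional fit vs DMSO.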

[8] = read-out: JUN Transcription Factor, JUN (gene 3725); test: LTEA_HepaRG_JUN: Life Technologies and Expression Analysis (LTEA) Assay for JUN Transcription Factor using HepaRG (AID 2283513)
Procedure, shortened: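 mRNA measured by TaqMan qRT-PCR after 48 h chemical exposure of HepaRG cultures; normalization to three housekeeping genes. Duplicate eight-point half-log curves from 100 uM in 0.5% DMSO; gain or loss fitted against DMSO baseline.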

[9] = read-out: Lipase C (LIPC), LIPC (gene 3990); test: LTEA_HepaRG_LIPC: Life Technologies and Expression Analysis (LTEA) Assay for Lipase C (LIPC) using HepaRG (AID 2283514)
Procedure, shortened: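 HepaRG, 48 h exposure, 8-pt half-log series from 100 uM in 0.5% DMSO, duplicates. Readout: LIPC mRNA by Fluidigm qRT-PCR, housekeeping-normalized (ACTB/GAPDH/POLR2A). Gain or loss fitted bidirectionally against DMSO baseline.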

[10] = read-out: Lipoprotein lipase (LPL), LPL (gene 4023); test: LTEA_HepaRG_LPL: Life Technologies and Expression Analysis (LTEA) Assay for Lipoprotein lipase (LPL) using HepaRG (AID 2283515)
Procedure, shortened: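 HepaRG, 48 h exposure, 8-pt half-log dilutions from 100 uM, 0.5% DMSO vehicle, duplicates; qRT-PCR (Fluidigm array) of LPL mRNA vs housekeeping genes; bidirectional curve fit relative to DMSO baseline.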

[11] = read-out: MicroRNA 122 (MIR122), gene 406906; test: LTEA_HepaRG_MIR122: Life Technologies and Expression Analysis (LTEA) Assay for MicroRNA 122 (MIR122) using HepaRG (AID 2283516); note: the transcript read is the microRNA miR-122
Procedure, shortened: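 Expression measured by microfluidic qRT-PCR with three housekeeping genes for normalisation, after 48 h treatment of HepaRG cultures. Eight concentrations (top 100 uM, half-log steps, 0.5% DMSO vehicle) in duplicate; gain or loss fitted relative to vehicle.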

[12] = read-out: matrix metalloproteinase-10 (MMP10), MMP10 (gene 4319); test: LTEA_HepaRG_MMP10: Life Technologies and Expression Analysis (LTEA) Assay for matrix metalloproteinase-10 (MMP10) using HepaRG (AID 2283517)
Procedure, shortened: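 Transcript levels come from Fluidigm qRT-PCR normalized to three housekeeping genes, with curves fitted bidirectionally against 0.5% DMSO. Human HepaRG cells were dosed for 48 hours at concentrations up to 100 uM.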

MYC, MYC (gene 4609) = test: LTEA_HepaRG_MYC: Life Technologies and Expression Analysis (LTEA) Assay for MYC using HepaRG (AID 2283518)
Procedure, shortened: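 Differentiated HepaRG cells exposed 48 h in serum-free induction medium to 8 concentrations (top 100 uM, half-log steps; 0.5% DMSO), duplicate. MYC mRNA measured by Fluidigm qRT-PCR, normalized to ACTB, GAPDH, POLR2A; bidirectional fit versus DMSO.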

[13] = read-out: matrix metalloproteinase-3 (MMP3), MMP3 (gene 4314); test: LTEA_HepaRG_MMP3: Life Technologies and Expression Analysis (LTEA) Assay for matrix metalloproteinase-3 (MMP3) using HepaRG (AID 2283519)
Procedure, shortened: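 qRT-PCR read-out of MMP3 mRNA (normalised to three housekeeping genes) in HepaRG liver cells after 48 h chemical exposure; 8-point half-log series, top 100 uM, 0.5% DMSO vehicle. Bidirectional curve fitting against DMSO baseline.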

[14] = read-out: Paternally Expressed 10 (PEG10), PEG10 (gene 23089); test: LTEA_HepaRG_PEG10: Life Technologies and Expression Analysis (LTEA) Assay for Paternally Expressed 10 (PEG10) using HepaRG (AID 2283520)
Procedure, shortened: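 PEG10 transcript measured by Fluidigm qRT-PCR, normalized to three housekeeping genes, in HepaRG cells treated 48 h (highest 100 uM, half-log steps, 0.5% DMSO vehicle). Cells plated 48 h before switching to serum-free induction medium.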

[15] = read-out: Protein phosphatase 2A (PPP2R4), PTPA (gene 5524); test: LTEA_HepaRG_PPP2R4: Life Technologies and Expression Analysis (LTEA) Assay for Protein phosphatase 2A (PPP2R4) using HepaRG (AID 2283522)
Procedure, shortened: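 Expression was quantified by Fluidigm qRT-PCR normalised to three housekeeping genes after 48 h treatment. Human HepaRG cells received an 8-point series from 100 µM downward by half-logs, in duplicate with 0.5% DMSO vehicle and 1 mM phenobarbital as induction control.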

[16] = read-out: Phosphatase and tensin (PTEN), PTEN (gene 5728); test: LTEA_HepaRG_PTEN: Life Technologies and Expression Analysis (LTEA) Assay for Phosphatase and tensin (PTEN) using HepaRG (AID 2283523)
Procedure, shortened: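 HepaRG, 48 h exposure, 8-pt half-log series from 100 uM top, 0.5% DMSO vehicle, duplicates. Readout: Fluidigm qRT-PCR of PTEN transcript; housekeeping normalization (ACTB, GAPDH, POLR2A). Gain or loss fitted relative to DMSO baseline.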

[17] = read-out: solute carrier (SLC22A1), SLC22A1 (gene 6580); test: LTEA_HepaRG_SLC22A1: Life Technologies and Expression Analysis (LTEA) Assay for solute carrier (SLC22A1) using HepaRG (AID 2283524)
Procedure, shortened: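 qRT-PCR readout (TaqMan, Fluidigm arrays) of SLC22A1 transcript, normalized to three housekeeping genes; bidirectional curve fit relative to 0.5% DMSO vehicle. Differentiated human HepaRG cells, 48 h chemical exposure, top concentration 100 uM, half-log steps, eight points.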

[18] = read-out: Pyruvate Dehydrogenase Kinase 4 (PDK4), PDK4 (gene 5166); test: LTEA_HepaRG_PDK4: Life Technologies and Expression Analysis (LTEA) Assay for Pyruvate Dehydrogenase Kinase 4 (PDK4) using HepaRG (AID 2283525)
Procedure, shortened: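 HepaRG (human liver line), 48 h chemical exposure, 8-pt half-log CRC top 100 uM, 0.5% DMSO vehicle, duplicates. Readout: TaqMan qRT-PCR of PDK4 mRNA, housekeeping-normalized; gain/loss fit relative to DMSO baseline.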

[19] = read-out: NAD(P)H dehydrogenase [quinone] 1 (NQO1), NQO1 (gene 1728); test: LTEA_HepaRG_NQO1: Life Technologies and Expression Analysis (LTEA) Assay for NAD(P)H dehydrogenase [quinone] 1 (NQO1) using HepaRG (AID 2283526)
Procedure, shortened: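 NQO1 transcript induction or loss measured by TaqMan qRT-PCR, referenced to three housekeeping genes and fitted bidirectionally against 0.5% DMSO. HepaRG cultures exposed 48 h, duplicate, eight-point half-log series, top 100 uM.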

Measured: outcome

CCC(C)=NO
inactive: [1] | [2] | [3] | [4] | [5] | [6] | [7] | [8] | [9] | [10] | [11] | [12] | MYC, MYC (gene 4609) | [13] | [14] | [15] | [16] | [17] | [18] | [19]
